Rows were chosen to be rich in hits. Some 2.5% of all compounds tested hit in one or more screens of this group.
ASK1 primary – inhibitors of human ASK1 kinase; inhibition, % at 7.44 µM; AID 1159602; AlphaScreen MKK6 phosphorylation by ASK1, luminescence; 22,000 compounds, 0.99% hits; in the data active means inhibition above about 35%;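 further: 0% = median of compound wells and 100% = no enzyme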
ULK1 inh – human ULK1 kinase inhibition, primary screen; AlphaScreen Atg13 phosphorylation by ULK1, luminescence; inhibition, % at 5.96 µM; 30,000 compounds, 1.9% hits; in the data active means inhibition above about 43%;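 further: 0% = median of compound wells and 100% = no enzyme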
Target sequence (O75385 whole entry, looked up): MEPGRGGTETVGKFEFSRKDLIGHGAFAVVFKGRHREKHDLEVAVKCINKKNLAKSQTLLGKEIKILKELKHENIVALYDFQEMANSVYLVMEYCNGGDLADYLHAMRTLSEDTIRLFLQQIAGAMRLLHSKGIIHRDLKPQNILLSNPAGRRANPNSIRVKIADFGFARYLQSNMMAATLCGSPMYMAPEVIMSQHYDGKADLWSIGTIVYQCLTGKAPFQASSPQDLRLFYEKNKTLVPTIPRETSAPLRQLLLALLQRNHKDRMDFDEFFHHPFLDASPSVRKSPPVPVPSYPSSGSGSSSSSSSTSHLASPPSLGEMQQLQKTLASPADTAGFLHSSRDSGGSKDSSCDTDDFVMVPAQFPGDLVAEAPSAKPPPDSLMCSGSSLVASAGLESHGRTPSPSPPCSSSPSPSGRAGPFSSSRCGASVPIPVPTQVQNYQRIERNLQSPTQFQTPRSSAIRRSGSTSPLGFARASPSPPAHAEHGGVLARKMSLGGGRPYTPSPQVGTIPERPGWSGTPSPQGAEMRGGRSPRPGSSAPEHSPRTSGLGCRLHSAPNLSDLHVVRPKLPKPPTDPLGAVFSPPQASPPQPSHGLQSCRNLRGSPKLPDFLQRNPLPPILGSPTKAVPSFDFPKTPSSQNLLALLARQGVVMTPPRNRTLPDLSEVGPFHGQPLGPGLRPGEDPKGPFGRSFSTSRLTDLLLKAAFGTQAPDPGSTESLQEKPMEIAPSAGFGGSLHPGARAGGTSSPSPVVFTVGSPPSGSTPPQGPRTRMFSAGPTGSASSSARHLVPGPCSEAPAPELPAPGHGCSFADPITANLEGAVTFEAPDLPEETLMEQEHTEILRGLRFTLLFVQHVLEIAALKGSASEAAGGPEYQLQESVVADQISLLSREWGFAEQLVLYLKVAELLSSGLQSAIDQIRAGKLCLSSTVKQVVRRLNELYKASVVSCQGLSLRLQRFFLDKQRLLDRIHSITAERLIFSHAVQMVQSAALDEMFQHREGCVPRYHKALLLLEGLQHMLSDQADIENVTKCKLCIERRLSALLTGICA
An asterisk follows results filed as active; · = no result shown.

SMILES	ASK1 primary	ULK1 inh
O=C(NNC(=S)Nc1ccc(F)cc1)c1ccccc1[N+](=O)[O-]	·	-2
c1cc(Nc2cc(Nc3ccc4c(c3)OCO4)ncn2)ncn1	23	60*
CC(C)N(CCNc1nc(N2CCN(c3ccccn3)CC2)nc2nc[nH]c12)C(C)C	-17	-1
O=C(Nc1ccc2[nH]ncc2c1)c1ccnc(OC2CCCN(Cc3ccccc3)C2)c1 (configuration not stated)	7	-9
O=C(NCCc1ccccc1)c1ccc2cncc(-c3ccccc3)c2n1	·	55*
Fc1ccc(-c2n[nH]c3ccc(-c4ncn[nH]4)cc23)cc1	-69	71*
CCCCC(CC)CCC(CC(C)C)OS(=O)(=O)O (configuration not stated)	·	95*
Oc1ccc(CCNc2nc(N3CCC(N4CCOCC4)CC3)nc3c2ncn3-c2ccccc2)cc1	-9	-2
O=C(COc1cccc2ccc(N3CCCCC3)nc12)Nc1ccc(F)cc1	·	-2
CCCNC(=O)c1ccc2nc(Nc3ccc(C(F)(F)F)cc3)sc2c1	-1	-9
Cc1nc(C)n(-c2ccc(Nc3nccc(-c4cccc(-n5ccnn5)c4)n3)cc2)n1	18	-3
c1ccc(Oc2ccc(Nc3nc(N4CCOCC4)nc4c3ncn4-c3ccccc3)cc2)cc1	26	1
CC(C)N(CCNC(=O)c1ccc2nc(Nc3ccc(-n4ccnc4)cc3)sc2c1)C(C)C	-2	2
COc1ccc(CCNc2nc(Nc3ccncn3)nc3nc[nH]c23)cc1	5	-4
CNC(=O)c1ccccc1Nc1cc(NC(=O)Cc2ccsc2)ncc1C(F)(F)F	-1	52*
CC(=O)Nc1ccc(Nc2nc(Nc3ccc(-n4ccnc4)cc3)nc3nc[nH]c23)cc1	-13	52*
c1cc(-c2ccc3cnc(Nc4ccc(-n5cnc(N6CCOCC6)n5)cc4)nc3c2)c[nH]1	19	15
Cc1ncn(-c2ccc(Nc3ncc4cccc(-c5cnn(CCN6CCOCC6)c5)c4n3)cc2)n1	-9	63*
O=C(Nc1ccc(N2CCOCC2)cc1)c1cncc(Nc2ccncc2)c1	-28	66*
Cc1cnc(Nc2nccc3ccccc23)nc1Nc1ccc(N2CCOCC2)cc1	13	46*
Cc1ncn(-c2ccc(Nc3ncc(Br)c(-c4cnn(C)c4)n3)cc2)n1	-68	85*
COc1cc2nc(Nc3ccc(-n4ccnc4)cc3)nc(Nc3ccc(N4CCOCC4)cc3)c2cc1OC	17	-2
COc1ccc(CCNC(=O)c2cncc(-c3cccc(N)c3)c2)cc1	-8	-4
O=C(Cc1ccc2c(c1)OCO2)Nc1cc(Nc2ccccc2-c2nn[nH]n2)c(C(F)(F)F)cn1	18	-5
Cc1ncn(-c2ccc(Nc3nccc(-c4ccc(C#N)c(N5CCCC5)c4)n3)cc2)n1	-4	-9
SMILES	ASK1 primary	ULK1 inh
c1ccc(CN2CCC(Nc3nc4ncnc(NCCN5CCOCC5)c4[nH]3)CC2)cc1	-11	9
CNC(=O)c1cnccc1Nc1cc(Nc2ccc3c(c2)CC(=O)N3)ncc1C(F)(F)F	-1	19
c1ccc(Nc2nc(Nc3ccc4ncccc4c3)nc3nc[nH]c23)cc1	-29	24
Cc1nc(-c2cncc(Br)c2)cc(N(C)Cc2ccccc2)n1	·	1
Cc1cnc(Nc2ccccc2)nc1Nc1ccc(N2CCOCC2)cc1	28	30
Cn1nnc(-c2ccc(Nc3nccc(-c4ccc(N5CCC(O)CC5)c(C#N)c4)n3)cc2)n1	0	28
CC(=O)c1cccc(-c2nc(C)cc(NCCc3ccc(O)cc3)n2)c1	-13	-13
CC(=O)Nc1ccc(Nc2ccnc(Nc3ccncn3)n2)cc1	16	68*
c1ccc(Nc2cc(N3CCOCC3)ncn2)cc1	-10	-4
COc1cc(-c2cn[nH]c2)ccc1NC(=O)C1Cc2cc(O)ccc2CN1 (configuration not stated)	-4	16
NC(c1ccc(Nc2nccc(-c3ccccc3)n2)cc1)C(F)(F)F (configuration not stated)	-12	-5
COc1cc2nc(NCc3cccnc3)nc(Nc3ccc(N4CCOCC4)cc3)c2cc1OC	21	17
COc1cc2nc(-c3ccc(N4CCOCC4)nc3)nc(Nc3cc(OC)c(OC)c(OC)c3)c2cc1OC	1	-5
O=C(Cc1cn(-c2ccc(Nc3ccc(-n4ccnc4)cc3)nn2)c2ccccc12)NC1CCN(Cc2ccccc2)CC1	24	12
CC(=O)Nc1ccc(Nc2nc(NCCCN3CCCC3=O)ncc2C)cc1	-14	35
C=CCOCCOc1cc(-c2cn[nH]c2)ccc1NC(=O)C1COc2ccc(OC)cc2C1 (configuration not stated)	69*	18
CCCNC(=O)c1ccc(Cl)cc1Cl	·	6
c1cc(N2CCOCC2)ccc1Nc1nc(N2CCOCC2)nc2c1ncn2C1CCCCC1	-1	33
COc1ccc(/C(C)=N/NC(=O)C2CC23CCC3)c(OC)c1 (configuration not stated)	·	-16
COc1ccc(-c2nc3c(Nc4ccc(Oc5ccccc5)cc4)ncnc3n2C(C)C)cc1	0	-1
CS(=O)(=O)Nc1ccc(-c2ccnc(Nc3ccc(C(O)(C(F)(F)F)C(F)(F)F)cc3)n2)cc1	-29	33
O=C(NC1CC1)c1ccc(-c2cccc(C(=O)NC3CC3)c2)cc1	12	-2
CCc1cc(=O)n(CC(=O)Nc2ccc(Br)cc2)c(-n2nc(C)cc2C)n1	·	-13
COc1cc(Nc2nc(NCCCN3CCCC3=O)c3[nH]cnc3n2)cc(OC)c1OC	-33	74*
COc1cc2nc(Nc3nc4ccccc4n3C)nc(Nc3ccc4c(c3)OCO4)c2cc1OC	-5	-1
SMILES	ASK1 primary	ULK1 inh
O=C(NCc1nc2ccccc2[nH]1)c1cccc(NC2CCC(O)CC2)n1 (configuration not stated)	11	4
Cc1ccc(-c2cccc3cnc(Nc4cccc(C(=O)N5CCOCC5)c4)nc23)cn1	6	64*
CCn1c(C2NCCc3cc(OC)c(OC)cc32)nc2cc(F)c(-c3cn[nH]c3)cc21 (configuration not stated)	4	1
COc1cc(OC)nc(Oc2ccccc2C(=O)NC(C)C)n1	·	7
CC(=O)Nc1ccc(Nc2cc(Nc3ccncn3)ncn2)cc1	11	62*
Cc1cccc(CC(=O)Nc2cnn(-c3cccc(C(=O)Nc4cccnc4)c3)c2)c1	-18	-12
CCN1CCN(c2cc(C#N)cc(-c3ccnc(Nc4ccc(N5CCOCC5)cc4)n3)c2)CC1	-32	53*
CNC(=O)c1ccccc1Nc1cc(NC(=O)Cc2ccccc2OC)ncc1C(F)(F)F	14	51*
Cc1ccc(-c2cccc3cnc(Nc4ccc(-n5cnc(-c6ccccn6)n5)cc4)nc23)cn1	-20	-17
CCCNC(=O)c1cc(NCc2cccnc2)nc2ccccc12	2	0
O=C(NCc1ccccc1)c1ccnc(Nc2ccncc2)c1	-21	2
Cc1ncn(-c2ccc(Nc3ncc4cccc(-c5nc6ccccc6s5)c4n3)cc2)n1	28	-5
COc1ccc(CC(=O)Nc2cc(Nc3ccccc3-c3ncco3)c(C(F)(F)F)cn2)cc1	-1	5
CNC(=O)c1ccccc1Nc1cc(Nc2ncccc2C)ncc1C(F)(F)F	-3	62*
CC(C)n1cnc2c(Nc3ccccc3)nc(Nc3ccncc3)nc21	-11	46*

Screening results deposited in PubChem by The Scripps Research Institute Molecular Screening Center.
